# Records with an inconclusive call do not appear. Activity calls are given as the source filed them. Calls follow the shape of the dose curve; as a rule, active = well fitted activation curve with a large enough effect in the signal ratio in the repeat runs (not every such curve was filed as active); inconclusive = weak or mixed curves, or effect the other way; inactive = flat fitted curve, though single readings scatter; the % refers to the signal ratio.
# Molecular target: Estrogen receptor beta (Homo sapiens) (UniProt Q92731)
# Assay: qHTS assay to identify small molecule agonists of the estrogen receptor beta (ER-beta) signaling pathway (AID 1259377)
# Conditions: ER-beta-UAS-bla HEK293T, beta-lactamase FRET ratio, 16 h; series mostly up to 92.4 µM
# Text: U.S. Tox21 Program National Center for Advancing Translational Sciences [NCATS] NIH Chemical Genomics Center [NCGC] U.S. Environmental Protection Agency [EPA] National Institutes of Environmental Health Sciences [NIEHS] National Toxicology Program [NTP] U.S. Food and Drug Administration [FDA] Tox21 Assay Overview: Estrogen receptor (ER), a nuclear hormone receptor, plays an important role in development, metabolic homeostasis and reproduction. Two subtypes of ER, ER-alpha and ER-beta, have similar expression patterns with some uniqueness in both types. Endocrine disrupting chemicals (EDCs) and their interactions with steroid hormone receptors like ER causes disruption of normal endocrine function. To identify the compounds that activate ER signaling, an ER beta-UAS-bla GripTite cell line (Life technologies, Madison, WI, USA) containing a beta-lactamase reporter gene under the control of an Upstream Activator Sequence (UAS) was used to screen Tox21 10K compound library.
# Tox21 Assay Protocol Summary: ER-beta-UAS-bla HEK293T cells were dispensed at 2,000 cells/5 uL of assay medium containing 2% charcoal stripped FBS per well into black wall/clear-bottom 1536-well plates using a Multidrop Combi (ThermoFisher Scientific, Waltham, MA) dispenser. After the assay plates were incubated at a 37C and 5% CO2 for 6 hr, 23 nL of compounds dissolved in DMSO, positive controls or DMSO only was transferred to the assay plate by a Pintool station (Kalypsys, San Diego, CA). The plates were incubated at 37C and 5% CO2 for 16 hr. Then 1 uL of LiveBLAzerTM B/G FRET substrate was added using a BioRAPTR FRD (Flying Reagent Dispenser, Aurora Discovery, San Diego, CA). After the plates were incubated at room temperature for 2 hours, fluorescence intensity was measured by an Envision plate reader (PerkinElmer, Shelton, CT).
# Sequence of Estrogen receptor beta (Homo sapiens) (Q92731 whole entry, looked up): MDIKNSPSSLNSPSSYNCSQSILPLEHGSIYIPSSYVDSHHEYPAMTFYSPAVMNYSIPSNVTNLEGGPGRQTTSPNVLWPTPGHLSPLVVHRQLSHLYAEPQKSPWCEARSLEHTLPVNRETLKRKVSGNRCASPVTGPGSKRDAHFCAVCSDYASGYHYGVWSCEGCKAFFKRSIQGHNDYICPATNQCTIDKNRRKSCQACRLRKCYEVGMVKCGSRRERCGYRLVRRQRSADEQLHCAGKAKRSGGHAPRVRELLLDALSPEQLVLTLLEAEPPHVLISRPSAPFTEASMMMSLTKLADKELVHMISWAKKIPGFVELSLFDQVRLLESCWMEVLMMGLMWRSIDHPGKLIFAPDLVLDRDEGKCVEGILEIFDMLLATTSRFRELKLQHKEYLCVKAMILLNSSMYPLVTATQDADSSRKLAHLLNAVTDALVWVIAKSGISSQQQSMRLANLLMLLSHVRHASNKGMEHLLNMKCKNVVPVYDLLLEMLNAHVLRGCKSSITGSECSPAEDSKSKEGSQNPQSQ
row,Compound,outcome
1,CCCSP(=O)(OCC)Oc1ccc(Br)cc1Cl (stereo not given),inactive
2,C1CCC(C2CCCCC2)CC1,inactive
3,c1ccc(N2CCNCC2)cc1,inactive
4,C[N+](C)=CCl,inactive
5,CCCCCCI,inactive
6,OC(c1ccc(F)cc1)(c1cncnc1)c1ccccc1Cl (stereo not given),inactive
7,CC(C(O)c1ccccc1)N(C)C/C=C/c1ccccc1 (stereo not given),inactive
8,CC(Cl)(Cl)[N+](=O)[O-],inactive
9,CCOC(=O)C1(c2ccccc2)CCN(CCc2ccc(N)cc2)CC1,inactive
10,C[C@]12CC[C@H]3[C@@H](CCC4=CC(=O)CC[C@@]43C)[C@@H]1CC[C@@H]2C(=O)O,inactive
11,COC(=O)C(c1ccccc1)C1CCCCN1 (stereo not given),inactive
12,CCC(C)(C)c1cc(-n2nc3ccccc3n2)c(O)c(C(C)(C)CC)c1,inactive
13,CCCSC(=O)Cl,inactive
14,O=[N+]([O-])c1ccc2c3c(cccc13)CC2,inactive
15,O=c1oc2ccccc2c(O)c1C1CCCc2ccccc21 (stereo not given),inactive
16,Clc1cccc(N2CCNCC2)c1,inactive
17,COP(=S)(OC)Oc1c(Cl)cc(C)cc1Cl,inactive
18,CC1CCCCC1NC(=O)Nc1ccccc1 (stereo not given),inactive
19,COc1cccc2c1cc([N+](=O)[O-])c1c(C(=O)O)cc3c(c12)OCO3,inactive
20,CCOC(=O)CP(=O)(OCC)OCC,inactive

row,Compound,outcome
1,CC1CN1P(=O)(N1CC1C)N1CC1C (stereo not given),inactive
2,N#CCBr,inactive
3,CCOP(=S)(OCC)SCSP(=S)(OCC)OCC,inactive
4,CC(C)NCC(O)c1ccc(N)c(C#N)c1 (stereo not given),inactive
5,CCCCOC(=O)c1ccccc1N,inactive
6,C#C[C@]1(O)C=C[C@H]2[C@@H]3CCC4=CC(=O)CC[C@@H]4[C@H]3CC[C@@]21CC,inactive
7,CC(C)(C)OC(=O)c1ncn2c1[C@@H]1CCCN1C(=O)c1c(Br)cccc1-2,inactive
8,CC(C=O)Cc1ccc2c(c1)OCO2 (stereo not given),inactive
9,CSc1ccc(C(=O)C(C)(C)N2CCOCC2)cc1,inactive
10,Cc1cc(C)c(C(=O)P(=O)(C(=O)c2c(C)cc(C)cc2C)c2ccccc2)c(C)c1,inactive
11,CCN(Cc1ccc(Cl)nc1)/C(=C/[N+](=O)[O-])NC,inactive
12,N#CC(CCc1ccc(Cl)cc1)(Cn1cncn1)c1ccccc1 (stereo not given),inactive
13,O=P(O)(Oc1ccccc1)Oc1ccccc1,inactive
14,CCOC(=O)N(C)C(=O)CSP(=S)(OCC)OCC,inactive
15,CCOC(=O)/C=C(C)/C=C/C[C@@H](C)CCCC(C)C,inactive
16,CC(N)=S,inactive
17,CCOP(=O)(N=C1SCCS1)OCC,inactive
18,CCc1cc2c(s1)-n1c(C)nnc1CN=C2c1ccccc1Cl,inactive
19,CC(C)COP(=O)(OCC(C)C)OCC(C)C,inactive
20,O=C(Nc1ccccc1)c1ccccc1I,inactive

# — PubChem BioAssay (Tox21)
